Test results taken from PubChem BioAssay (NCI).
This is part of a sample that, as a whole, favours compounds with a hit. Of some 79,000 tested, about 15% had one in any assay. Unmarked numbers belong to inactive results. Calls of active or inactive are those of the source. Cut-off read from the data, not from the text of the source: active = growth inhibition above about 70%; inactive = the rest.

Legend:
[1] = NCI Yeast Anticancer Drug Screen. Data for the rad50 strain (AID 155);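 note: 0% = growth of vehicle-only cultures of the same strain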; settings: S. cerevisiae rad50 strain growth inhibition; at 50.0 µM; active compounds read high
Summary of the method: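 Genetically altered yeast (DNA repair pathway); compound treatment; growth inhibition vs vehicle ctrl.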

[2] = NCI Yeast Anticancer Drug Screen. Data for the mec2-1 strain (AID 157); settings: S. cerevisiae mec2-1 strain, at 50.0 µM, active compounds read high
Summary of the method: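 Using mec2-1 yeast: add compound, measure growth, express inhibition versus vehicle-treated cultures.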

[3] = NCI Yeast Anticancer Drug Screen. Data for the sgs1 mgt1 strain (AID 161);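 note: 0% = growth of cultures given vehicle only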; settings: S. cerevisiae sgs1 mgt1 strain, at 50.0 µM, active compounds read high
Summary of the method: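 Percent growth inhibition was derived by comparing compound-exposed mutant yeast with vehicle-exposed cultures. The strain carries alterations in DNA damage repair.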

[4] = NCI Yeast Anticancer Drug Screen. Data for the cln2 rad14 strain (AID 165);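 note: 0% = growth equal to vehicle treated cultures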; settings: S. cerevisiae cln2 rad14 strain, at 50.0 µM, active compounds read high
Summary of the method: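 Yeast strain cln2 rad14, bearing defects in cell cycle control and DNA repair, serves as the test system; values reflect growth inhibition compared with vehicle.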

[5] = NCI Yeast Anticancer Drug Screen. Data for the bub3 strain (AID 167); settings: S. cerevisiae bub3 mutant strain, at 50.0 µM, active compounds read high
Summary of the method: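 Yeast carrying a defined mutation is treated with each compound, and growth is compared with that of vehicle-exposed cells to give inhibition.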

[6] = NCI Yeast Anticancer Drug Screen. Data for the mlh1 rad18 strain (AID 175); settings: S. cerevisiae mlh1 rad18 strain growth inhibition; at 50.0 µM; active compounds read high
Summary of the method: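 Steps: expose repair-defective yeast to compound; measure growth; express inhibition against vehicle-treated controls.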

SMILES | growth inhibition [1] [%] | growth inhibition [2] | growth inhibition [3] [%] | growth inhibition [4] | growth inhibition [5] | growth inhibition [6]
CCOC(=O)C1=C(C)N(C2OC(COC(=O)c3ccccc3)C(OC(=O)c3ccccc3)C2OC(=O)c2ccccc2)C(=S)NC1c1ccccc1 (configuration not stated) | -0.8 | -27.1% | 10.6 | -2.6% | -4.85% | -6.05%
COc1ccc2c(c1)c(CC(=O)O)c(Br)n2Cc1ccccc1 | 27.9 | 33.4% | 12 | 21.4% | 20.1% | 77.7% (active)
COc1ccc(/C=C2\N=C(c3ccccc3)OC2=O)c(OC)c1C | -6.1 | -4.9% | -1.65 | -60.4% | 1.9% | -9.95%
Cc1cc(C)c(C(=O)c2ccccc2C)c(C)c1 | 21.3 | -1% | -0.35 | -23.5% | 11.3% | 15.7%
Cc1cc2c(C(C)C)c(O)c(O)c(C=Nc3ccc(N=Nc4ccccc4)cc3)c2c(O)c1-c1c(C)cc2c(C(C)C)c(O)c(O)c(C=Nc3ccc(N=Nc4ccccc4)cc3)c2c1O | -4.7 | 0.4% | -6.3 | -21.8% | -3.35% | -4.65%
CC(=O)NC1C(OC2C(CO)OC(OCC3OC(n4ccc(N)nc4=O)C(O)C3O)C(NC(C)=O)C2O)OC(CO)C(O)C1O (configuration not stated) | 31.9 | 48.4% | 2.1 | -16.2% | -3.45% | 89.2% (active)
CCc1ccc(O)cc1 | -3.4 | -25.9% | 13.3 | 5.85% | -11.9% | 6.3%
Cc1nc2nc(N)nnc2c(=O)[nH]1 | -7.25 | 3.2% | -18.8 | -13.8% | -1.75% | -0.1%
CCC(=O)Oc1ccccc1OC | -28.8 | -7.25% | -6.05 | -0.3% | -31.9% | -16.9%
NC(=Nc1ccccc1)c1ccc(Cl)cc1 | 66.2 | 96.5% (active) | 45.4 | 97.2% (active) | 98.6% (active) | 87.7% (active)
OCCSCc1ccccc1 | 29.6 | 0.3% | -6.1 | 7.2% | -13.7% | -1.3%
CCN1C(=O)Nc2ccc(Cl)cc2C1(O)c1ccccc1 (configuration not stated) | 6.25 | 12.6% | 1.55 | 10.8% | -12.8% | -6.35%
c1ccc(C(=NN(CCCCN(N=C(c2ccccc2)c2ccccc2)c2ccccc2)c2ccccc2)c2ccccc2)cc1 | 28.6 | 21.4% | -11.6 | 6.4% | 0.05% | 19.9%
NCC(N)=O | -1.6 | -14.2% | -29 | -35% | -36.2% | 4.1%
C=C(COC(C)=O)CC(/C=C(\C)CCC=C(C)C)OC(C)=O (configuration not stated) | -6.25 | -1.15% | 8.9 | -11.5% | -5.25% | 11%
COc1cc(C(=O)OCCOC(=O)c2ccc(O)c(OC)c2)ccc1O | 45.4 | 13.8% | 25.4 | -25.5% | 51.7% | 40.5%
CN(C)C(=O)C(NCCO)c1ccccc1 (configuration not stated) | -12.6 | -20.4% | -11.2 | -27.8% | 14% | 0.3%
CC1C(=O)OC(C)(C)C1(C)C (configuration not stated) | 22.4 | -16.3% | 4.75 | -41.6% | 0.2% | -10.4%
Cc1nc(N)c(N2CCN(Cc3ccccc3)CC2)c(=O)[nH]1 | -26.4 | 1.85% | -33.9 | 16.8% | 29.6% | -25.3%

SMILES | growth inhibition [1] [%] | growth inhibition [2] | growth inhibition [3] [%] | growth inhibition [4] | growth inhibition [5] | growth inhibition [6]
C[C@]12CCC(=O)C=C1CC[C@@H]1C2CC[C@]2(C)NC(=O)C(C#N)CC12 (some centres not stated) | -29.1 | -10.2% | -14.9 | -23.9% | -15.2% | -9.6%
O=S(=O)(Nc1nc2ccccc2nc1N1CCCCCC1)c1ccccc1 | -7.25 | -8.35% | 20.5 | 4.7% | 7.65% | -23.8%
N/C(=N/N=C/C1CCCCC1)NO | 0.95 | -9.25% | -24.1 | 3.4% | -13.9% | 13.6%
CCC1=CC(=O)C(CC)=CC1=O | 3.05 | 25.2% | -2.15 | -23.7% | 1.95% | 15.6%
CCOC(=O)CCCc1ccccc1 | -13.2 | -32.5% | -2.65 | 32.2% | 4.05% | -2.25%
Cc1ccc(S(=O)(=O)N2c3ccccc3[C@H]3CCC=C[C@H]32)cc1 | -13.2 | 17.8% | -19.4 | -20.6% | 30.6% | -15.4%
COC(=O)c1cc2cc3ccccc3cc2cc1C(=O)OC | 1.7 | 14.4% | 11.8 | -13.4% | -26.1% | -8.8%
CC(=O)NC1c2ccccc2Oc2c(C)cccc21 (configuration not stated) | -8.8 | 0.85% | 1.7 | -15.9% | 2.75% | 2.6%
CC(=O)N1CN2C(=O)CCC2c2cc(C)ccc21 (configuration not stated) | 10.1 | 14.9% | -2.65 | 7.8% | 0.95% | -57.4%
COc1c2cc(C(C)(C)C)cc1CSCc1cc(C(C)(C)C)cc(c1OC)CCCCC2 | -1.25 | -3.4% | 16.2 | -14.1% | -14.6% | -1.6%
CCCC/C=C(\C)C(C)(C#N)C(=O)OCC (configuration not stated) | -35.4 | -0.4% | -4.5 | -14% | -17.9% | -3.15%
Cc1cccc(C(=O)N(C)C)c1 | -0.7 | 1.75% | -6.4 | -17.8% | 4% | 3.75%
Nc1nc2cc(COc3ccc(C(=O)O)cc3)ccc2nc1-c1ccccc1 | -28.6 | -17.9% | -13.8 | -2.9% | -26.2% | -15.1%
O=S(=O)(OCC1CC2C=CC1C2)c1ccc(Br)cc1 (configuration not stated) | -15.6 | 7.45% | -3.7 | 6.85% | 54.9% | 3.65%
CC(C)C(N)C(=O)NC(C(=O)O)C(C)C (configuration not stated) | 12.8 | -9.35% | -4.3 | -19.5% | -0.6% | 19.3%
CCOC(=O)C1=C(C)OC(C)(OC(C)=O)C1=O (configuration not stated) | 14.1 | -1.9% | 2.8 | -25.9% | -6.9% | 13.8%
CCCOC1OC(CS(=O)(=O)O)C(OC(C)=O)C(OC(C)=O)C1OC(C)=O (configuration not stated) | 3.25 | 3.1% | 8.4 | 18% | 2.4% | 5.95%
CC1=NN(C(=O)Cc2ccccc2)C(=O)/C1=C\c1ccccc1O | -10.1 | -39% | -43.2 | -5.7% | -26.2% | -39.9%
